# Source: PubChem BioAssay (NCI)
# This is part of a sample that, as a whole, favours compounds with a hit. Of some 79,000 tested, about 15% had one in any assay. Values without a mark were called inactive. The source made the active and inactive calls. Cut-off read from the data, not from the text of the source: active = growth inhibition above about 70%; inactive = the rest.
# Assays:
# [1] = NCI Yeast Anticancer Drug Screen. Data for the rad52 strain (AID 147);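 note: 0% = growth of vehicle-treated control cultures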; details: S. cerevisiae rad52 mutant growth inhibition, hits give high values
# Outline: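 Yeast strain carrying a DNA damage repair alteration was exposed to test compounds. Growth inhibition was measured relative to vehicle-treated controls.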
# [2] = NCI Yeast Anticancer Drug Screen. Data for the wt1 strain (AID 149);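 note: 0% = growth of vehicle-treated wt1 cultures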; details: S. cerevisiae wt1 strain (SPY 50644) growth inhibition, hits give high values
# Outline: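 wt1 strain grown with compound or vehicle; inhibition taken from the growth difference.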
# [3] = NCI Yeast Anticancer Drug Screen. Data for the rad50EPP+ strain (AID 151);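 note: 0% = growth of vehicle-treated control cultures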; details: S. cerevisiae rad50 mutant strain, hits give high values
# Outline: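 Yeast strain carrying rad50 alteration (rad50EPP+) exposed to compounds; growth inhibition measured relative to vehicle-treated controls.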
# [4] = NCI Yeast Anticancer Drug Screen. Data for the mgt1 strain (AID 153); details: S. cerevisiae mgt1 mutant growth inhibition, hits give high values
# Outline: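 Yeast mgt1 strain (DNA repair/cell-cycle alteration panel) exposed to compounds; growth inhibition measured relative to vehicle-treated controls.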
# [5] = NCI Yeast Anticancer Drug Screen. Data for the rad50 strain (AID 155);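 note: 0% = growth of vehicle-only cultures of the same strain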; details: S. cerevisiae rad50 strain growth inhibition, hits give high values
# Outline: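 DNA repair mutant yeast, compound exposure, growth read-out; inhibition is taken relative to vehicle.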
# [6] = NCI Yeast Anticancer Drug Screen. Data for the mec2-1 strain (AID 157); details: S. cerevisiae mec2-1 strain, hits give high values
# Outline: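 mec2-1 yeast strain, carrying an alteration in DNA damage repair or cell cycle control, was exposed to compounds; growth inhibition was measured relative to vehicle-treated controls.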
# [7] = NCI Yeast Anticancer Drug Screen. Data for the rad14 strain (AID 159);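 note: 0% = growth of vehicle-treated control cultures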; details: S. cerevisiae rad14 strain growth inhibition, hits give high values
# Outline: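 DNA repair-defective yeast, compound-exposed; % growth inhibition derived by comparison with vehicle-treated controls.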
# [8] = NCI Yeast Anticancer Drug Screen. Data for the sgs1 mgt1 strain (AID 161);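 note: 0% = growth of cultures given vehicle only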; details: S. cerevisiae sgs1 mgt1 strain, hits give high values
# Outline: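 This yeast growth screen uses a strain with defined DNA-repair lesions; compound-treated growth is compared with vehicle-treated growth.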
# [9] = NCI Yeast Anticancer Drug Screen. Data for the CLN2oe strain (AID 163);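 note: 0% = growth of vehicle-only control cultures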; details: S. cerevisiae CLN2oe strain, hits give high values
# Outline: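 Yeast cells carrying a defined cell-cycle control alteration were exposed to test compounds. Growth inhibition was scored against vehicle-treated control cultures.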
# [10] = NCI Yeast Anticancer Drug Screen. Data for the cln2 rad14 strain (AID 165);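 note: 0% = growth equal to vehicle treated cultures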; details: S. cerevisiae cln2 rad14 strain, hits give high values
# Outline: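 Yeast carrying cln2 and rad14 alterations (cell cycle control and DNA damage repair) were exposed to compounds. Growth inhibition was measured against vehicle-treated controls.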
# [11] = NCI Yeast Anticancer Drug Screen. Data for the bub3 strain (AID 167); details: S. cerevisiae bub3 mutant strain, hits give high values
# Outline: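 In this screen, a yeast mutant lacking normal mitotic checkpoint function is challenged with compound. Relative growth versus vehicle gives the inhibition value.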
# [12] = NCI Yeast Anticancer Drug Screen. Data for the wt2 strain (AID 169);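 note: 0% = growth of vehicle-treated yeast cultures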; details: S. cerevisiae wt2 strain growth inhibition, hits give high values
# Outline: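 Yeast cells were exposed to test compounds, and growth inhibition was measured relative to vehicle-treated controls.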
# [13] = NCI Yeast Anticancer Drug Screen. Data for the mlh1 strain (AID 171);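 note: 0% = growth of vehicle-treated control cultures of the same strain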; details: S. cerevisiae mlh1 strain growth inhibition, hits give high values
# Outline: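 Yeast carrying a defined genetic alteration in DNA damage repair or cell cycle control were exposed to test compounds. Growth inhibition was measured relative to vehicle-treated controls.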
# [14] = NCI Yeast Anticancer Drug Screen. Data for the sgs1 strain (AID 173);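 note: 0% = growth of vehicle-only control cultures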; details: S. cerevisiae sgs1 mutant, hits give high values
# Outline: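 Yeast mutant strains carrying defined defects in DNA damage repair or cell cycle control were exposed to test compounds. Growth inhibition was scored against vehicle-treated controls.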
# [15] = NCI Yeast Anticancer Drug Screen. Data for the mlh1 rad18 strain (AID 175); details: S. cerevisiae mlh1 rad18 strain growth inhibition, hits give high values
# Outline: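 Growth inhibition of the yeast strain was measured after compound exposure and expressed relative to vehicle-treated controls. The strain carries defined defects in DNA damage repair.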
# [16] = NCI Yeast Anticancer Drug Screen. Data for the rad18 strain (AID 177); details: S. cerevisiae rad18 mutant growth inhibition, hits give high values
# Outline: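 Yeast carrying a defined DNA damage repair alteration were exposed to compounds. Growth inhibition was expressed relative to vehicle-treated controls.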
# [17] = at 5.0 µM (retest, dose inferred, filed as 0.5)
# [18] = at 50.0 µM (retest, dose inferred, filed as 5.0)
smiles,measurement,setting,value
CN(C)CCOc1ccc2c(c1)C/C(=C/c1ncc([N+](=O)[O-])n1C)C2=O,growth inhibition,[1]; at 1.2 µM,50%
same,growth inhibition,[1]; at 3.7 µM,70% (active)
same,growth inhibition,[1]; at 11.0 µM,83% (active)
same,growth inhibition,[1]; at 33.0 µM,91% (active)
same,growth inhibition,[1]; at 100.0 µM,90% (active)
same,growth inhibition,[2]; at 1.2 µM,28%
same,growth inhibition,[2]; at 3.7 µM,5%
same,growth inhibition,[2]; at 11.0 µM,20%
same,growth inhibition,[2]; at 33.0 µM,21%
same,growth inhibition,[2]; at 100.0 µM,39%
same,growth inhibition,[3]; at 1.2 µM,22%
same,growth inhibition,[3]; at 3.7 µM,6%
same,growth inhibition,[3]; at 11.0 µM,10%
same,growth inhibition,[3]; at 33.0 µM,35%
same,growth inhibition,[3]; at 100.0 µM,59%
same,growth inhibition,[4]; at 1.2 µM,31%
same,growth inhibition,[4]; at 3.7 µM,36%
same,growth inhibition,[4]; at 11.0 µM,29%
same,growth inhibition,[4]; at 33.0 µM,36%
same,growth inhibition,[4]; at 100.0 µM,62%
same,growth inhibition,[5]; at 1.2 µM,40%
same,growth inhibition,[5]; at 3.7 µM,47%
same,growth inhibition,[5]; [17],33%
same,growth inhibition,[5]; at 11.0 µM,64%
same,growth inhibition,[5]; at 33.0 µM,83% (active)
same,growth inhibition,[5]; [18],75% (active)
same,growth inhibition,[5]; at 50.0 µM,74.3% (active)
same,growth inhibition,[5]; at 100.0 µM,91% (active)
same,growth inhibition,[6]; at 1.2 µM,31%
same,growth inhibition,[6]; at 3.7 µM,30%
same,growth inhibition,[6]; [17],30%
same,growth inhibition,[6]; at 11.0 µM,53%
same,growth inhibition,[6]; at 33.0 µM,88% (active)
same,growth inhibition,[6]; [18],95% (active)
same,growth inhibition,[6]; at 50.0 µM,89.2% (active)
same,growth inhibition,[6]; at 100.0 µM,90% (active)
same,growth inhibition,[7]; at 1.2 µM,33%
same,growth inhibition,[7]; at 3.7 µM,51%
same,growth inhibition,[7]; at 11.0 µM,81% (active)
same,growth inhibition,[7]; at 33.0 µM,95% (active)
same,growth inhibition,[7]; at 100.0 µM,97% (active)
same,growth inhibition,[8]; [17],47%
same,growth inhibition,[8]; [18],82% (active)
same,growth inhibition,[8]; at 50.0 µM,83.1% (active)
same,growth inhibition,[9]; at 1.2 µM,26%
same,growth inhibition,[9]; at 3.7 µM,35%
same,growth inhibition,[9]; at 11.0 µM,31%
same,growth inhibition,[9]; at 33.0 µM,27%
same,growth inhibition,[9]; at 100.0 µM,64%
same,growth inhibition,[10]; [17],13%
same,growth inhibition,[10]; [18],74% (active)
same,growth inhibition,[10]; at 50.0 µM,77.9% (active)
same,growth inhibition,[11]; at 1.2 µM,3%
same,growth inhibition,[11]; at 3.7 µM,10%
same,growth inhibition,[11]; [17],6%
same,growth inhibition,[11]; at 11.0 µM,10%
same,growth inhibition,[11]; at 33.0 µM,20%
same,growth inhibition,[11]; [18],6%
same,growth inhibition,[11]; at 50.0 µM,72.9% (active)
same,growth inhibition,[11]; at 100.0 µM,59%
same,growth inhibition,[12]; at 1.2 µM,-40%
same,growth inhibition,[12]; at 3.7 µM,-23%
same,growth inhibition,[12]; at 11.0 µM,-30%
same,growth inhibition,[12]; at 33.0 µM,-22%
same,growth inhibition,[12]; at 100.0 µM,25%
same,growth inhibition,[13]; at 1.2 µM,31%
same,growth inhibition,[13]; at 3.7 µM,36%
same,growth inhibition,[13]; at 11.0 µM,29%
same,growth inhibition,[13]; at 33.0 µM,36%
same,growth inhibition,[13]; at 100.0 µM,62%
same,growth inhibition,[14]; at 1.2 µM,29%
same,growth inhibition,[14]; at 3.7 µM,52%
same,growth inhibition,[14]; at 11.0 µM,65%
same,growth inhibition,[14]; at 33.0 µM,70% (active)
same,growth inhibition,[14]; at 100.0 µM,81% (active)
same,growth inhibition,[15]; [17],53%
same,growth inhibition,[15]; [18],82% (active)
same,growth inhibition,[15]; at 50.0 µM,89.3% (active)
same,growth inhibition,[16]; at 1.2 µM,83% (active)
same,growth inhibition,[16]; at 3.7 µM,90% (active)
same,growth inhibition,[16]; at 11.0 µM,91% (active)
same,growth inhibition,[16]; at 33.0 µM,94% (active)
same,growth inhibition,[16]; at 100.0 µM,92% (active)
CC(=O)Cc1ccc[cH-]1.[Fe+2].c1cc[cH-]c1,growth inhibition,[1]; at 1.2 µM,5%
same,growth inhibition,[1]; at 3.7 µM,7%
same,growth inhibition,[1]; at 11.0 µM,9%
same,growth inhibition,[1]; at 33.0 µM,18%
same,growth inhibition,[1]; at 100.0 µM,46%
same,growth inhibition,[2]; at 1.2 µM,1%
same,growth inhibition,[2]; at 3.7 µM,2%
same,growth inhibition,[2]; at 11.0 µM,14%
same,growth inhibition,[2]; at 33.0 µM,10%
same,growth inhibition,[2]; at 100.0 µM,7%
same,growth inhibition,[3]; at 1.2 µM,3%
same,growth inhibition,[3]; at 3.7 µM,4%
same,growth inhibition,[3]; at 11.0 µM,8%
same,growth inhibition,[3]; at 33.0 µM,15%
same,growth inhibition,[3]; at 100.0 µM,13%
same,growth inhibition,[4]; at 1.2 µM,8%
same,growth inhibition,[4]; at 3.7 µM,11%
same,growth inhibition,[4]; at 11.0 µM,21%
same,growth inhibition,[4]; at 33.0 µM,11%
same,growth inhibition,[4]; at 100.0 µM,20%
same,growth inhibition,[5]; at 1.2 µM,12%
same,growth inhibition,[5]; at 3.7 µM,24%
same,growth inhibition,[5]; [17],-14%
same,growth inhibition,[5]; at 11.0 µM,22%
same,growth inhibition,[5]; at 33.0 µM,22%
same,growth inhibition,[5]; [18],8%
same,growth inhibition,[5]; at 50.0 µM,96.2% (active)
same,growth inhibition,[5]; at 100.0 µM,62%
same,growth inhibition,[6]; at 1.2 µM,-5%
same,growth inhibition,[6]; at 3.7 µM,-5%
same,growth inhibition,[6]; [17],-6%
same,growth inhibition,[6]; at 11.0 µM,-1%
same,growth inhibition,[6]; at 33.0 µM,12%
same,growth inhibition,[6]; [18],-12%
same,growth inhibition,[6]; at 50.0 µM,60.6%
same,growth inhibition,[6]; at 100.0 µM,18%
same,growth inhibition,[7]; at 1.2 µM,0%
same,growth inhibition,[7]; at 3.7 µM,-5%
same,growth inhibition,[7]; at 11.0 µM,13%
same,growth inhibition,[7]; at 33.0 µM,34%
same,growth inhibition,[7]; at 100.0 µM,49%
same,growth inhibition,[8]; [17],-4%
same,growth inhibition,[8]; [18],12%
same,growth inhibition,[8]; at 50.0 µM,86.8% (active)
same,growth inhibition,[9]; at 1.2 µM,4%
same,growth inhibition,[9]; at 3.7 µM,5%
same,growth inhibition,[9]; at 11.0 µM,17%
same,growth inhibition,[9]; at 33.0 µM,23%
same,growth inhibition,[9]; at 100.0 µM,23%
same,growth inhibition,[10]; [17],-7%
same,growth inhibition,[10]; [18],7%
same,growth inhibition,[10]; at 50.0 µM,40.5%
same,growth inhibition,[11]; at 1.2 µM,-4%
same,growth inhibition,[11]; at 3.7 µM,-10%
same,growth inhibition,[11]; [17],-4%
same,growth inhibition,[11]; at 11.0 µM,7%
same,growth inhibition,[11]; at 33.0 µM,13%
same,growth inhibition,[11]; [18],15%
same,growth inhibition,[11]; at 50.0 µM,72.5% (active)
same,growth inhibition,[11]; at 100.0 µM,21%
same,growth inhibition,[12]; at 1.2 µM,2%
same,growth inhibition,[12]; at 3.7 µM,5%
same,growth inhibition,[12]; at 11.0 µM,13%
same,growth inhibition,[12]; at 33.0 µM,17%
same,growth inhibition,[12]; at 100.0 µM,32%
same,growth inhibition,[13]; at 1.2 µM,-1%
same,growth inhibition,[13]; at 3.7 µM,-3%
same,growth inhibition,[13]; at 11.0 µM,-2%
same,growth inhibition,[13]; at 33.0 µM,7%
same,growth inhibition,[13]; at 100.0 µM,29%
same,growth inhibition,[14]; at 1.2 µM,0%
same,growth inhibition,[14]; at 3.7 µM,0%
same,growth inhibition,[14]; at 11.0 µM,9%
same,growth inhibition,[14]; at 33.0 µM,23%
same,growth inhibition,[14]; at 100.0 µM,46%
same,growth inhibition,[15]; [17],3%
same,growth inhibition,[15]; [18],68%
same,growth inhibition,[15]; at 50.0 µM,92.7% (active)
same,growth inhibition,[16]; at 1.2 µM,6%
same,growth inhibition,[16]; at 3.7 µM,17%
same,growth inhibition,[16]; at 11.0 µM,29%
same,growth inhibition,[16]; at 33.0 µM,10%
same,growth inhibition,[16]; at 100.0 µM,35%
